Reference: ChEMBL document CHEMBL3988442, “University of Dundee, Small-Polar-MMV Screening Library” (2021)
For some of these results: Entries with a potency or affinity are not part of this list.

Assays:
Parameters in all cases: scale not given: direction of the effect not stated beside the values
[1] = molecular target: Protein translocase subunit SecA (Escherichia coli (strain K12)) (UniProt P10408); assay: Assay to Identify E. coli SecA ATPase Inhibitors; assay type: functional; conditions: 30 µM
Chain of Protein translocase subunit SecA (Escherichia coli (strain K12)) (P10408 whole entry): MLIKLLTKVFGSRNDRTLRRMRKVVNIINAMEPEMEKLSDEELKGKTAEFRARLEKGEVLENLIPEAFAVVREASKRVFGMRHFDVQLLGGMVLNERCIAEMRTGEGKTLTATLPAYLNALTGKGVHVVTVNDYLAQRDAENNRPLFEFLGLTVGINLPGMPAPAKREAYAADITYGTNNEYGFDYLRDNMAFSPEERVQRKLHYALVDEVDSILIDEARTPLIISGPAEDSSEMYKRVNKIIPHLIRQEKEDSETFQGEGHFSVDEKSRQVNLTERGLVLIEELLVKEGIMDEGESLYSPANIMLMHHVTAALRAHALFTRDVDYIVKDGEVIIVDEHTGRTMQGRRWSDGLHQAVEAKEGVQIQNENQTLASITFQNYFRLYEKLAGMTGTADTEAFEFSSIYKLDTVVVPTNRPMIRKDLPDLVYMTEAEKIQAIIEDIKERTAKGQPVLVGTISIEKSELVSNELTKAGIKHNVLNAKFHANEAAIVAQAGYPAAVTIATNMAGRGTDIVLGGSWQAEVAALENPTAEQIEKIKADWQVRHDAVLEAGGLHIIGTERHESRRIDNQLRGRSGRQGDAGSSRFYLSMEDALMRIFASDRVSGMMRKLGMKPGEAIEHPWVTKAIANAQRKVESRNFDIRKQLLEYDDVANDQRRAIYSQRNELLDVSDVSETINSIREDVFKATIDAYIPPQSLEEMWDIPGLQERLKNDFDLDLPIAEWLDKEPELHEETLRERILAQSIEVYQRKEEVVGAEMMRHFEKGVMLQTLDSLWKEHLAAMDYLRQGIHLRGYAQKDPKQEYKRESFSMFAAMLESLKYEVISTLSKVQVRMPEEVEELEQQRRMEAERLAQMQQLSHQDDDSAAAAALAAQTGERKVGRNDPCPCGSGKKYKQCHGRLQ

[2] = molecular target: T1, Ubiquitin-activating enzyme e1, putative (Leishmania donovani (strain BPK282A1)) (UniProt E9BSI1); assay: Leishmania donovani Ubiquitin Activating Enzyme (LdE1); assay type: functional; conditions: 30 µM
T1 sequence (whole entry): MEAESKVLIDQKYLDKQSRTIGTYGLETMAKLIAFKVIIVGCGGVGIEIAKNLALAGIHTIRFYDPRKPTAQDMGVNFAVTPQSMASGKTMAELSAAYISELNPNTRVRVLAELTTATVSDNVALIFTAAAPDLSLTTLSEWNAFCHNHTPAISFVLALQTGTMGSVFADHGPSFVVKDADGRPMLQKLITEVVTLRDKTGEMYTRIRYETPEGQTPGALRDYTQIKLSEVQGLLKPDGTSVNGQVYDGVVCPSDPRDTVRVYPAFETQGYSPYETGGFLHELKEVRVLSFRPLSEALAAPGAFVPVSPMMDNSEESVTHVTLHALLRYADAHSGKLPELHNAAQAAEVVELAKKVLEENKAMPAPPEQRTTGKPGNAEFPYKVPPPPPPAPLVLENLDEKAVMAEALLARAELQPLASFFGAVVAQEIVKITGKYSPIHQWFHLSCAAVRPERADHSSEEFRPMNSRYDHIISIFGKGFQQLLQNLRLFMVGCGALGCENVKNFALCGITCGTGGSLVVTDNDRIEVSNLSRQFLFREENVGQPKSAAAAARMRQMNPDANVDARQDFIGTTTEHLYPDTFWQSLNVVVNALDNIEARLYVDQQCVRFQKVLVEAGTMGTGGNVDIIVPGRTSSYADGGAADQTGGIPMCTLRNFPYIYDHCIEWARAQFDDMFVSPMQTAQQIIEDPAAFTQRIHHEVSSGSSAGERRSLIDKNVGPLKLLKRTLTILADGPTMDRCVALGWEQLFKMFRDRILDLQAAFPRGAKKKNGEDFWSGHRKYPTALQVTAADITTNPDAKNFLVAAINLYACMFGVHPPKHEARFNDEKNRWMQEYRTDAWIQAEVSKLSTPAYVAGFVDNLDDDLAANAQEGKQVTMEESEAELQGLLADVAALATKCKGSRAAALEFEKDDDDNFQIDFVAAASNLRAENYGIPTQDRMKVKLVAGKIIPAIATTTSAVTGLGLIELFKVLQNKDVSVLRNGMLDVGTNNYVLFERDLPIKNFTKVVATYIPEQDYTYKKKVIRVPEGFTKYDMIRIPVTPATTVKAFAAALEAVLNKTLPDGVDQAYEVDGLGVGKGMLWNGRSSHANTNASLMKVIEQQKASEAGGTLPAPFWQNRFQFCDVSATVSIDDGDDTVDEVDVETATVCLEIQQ

[3] = molecular target: AMP-activated protein kinase, AMPK (Homo sapiens) (UniProt P54646+O43741+P54619+Q9UGJ0+Q9Y478+Q13131+Q9UGI9); assay: AMP-dependent Kinase enzyme assay. An in vitro enzyme assay that detects ADP turnover that is directly proportional to AMPK activity. This uses naive AMPK that is activated during the assay with MK-8722; assay type: functional; conditions: 30 µM
[4] = molecular target: Sialic acid-binding Ig-like lectin 9 (Homo sapiens) (UniProt Q9Y336); assay: Hs-Siglec9 ALPHAscreen SOP 20170721; conditions: 10 µM
Chain of Sialic acid-binding Ig-like lectin 9 (Homo sapiens) (Q9Y336 whole entry): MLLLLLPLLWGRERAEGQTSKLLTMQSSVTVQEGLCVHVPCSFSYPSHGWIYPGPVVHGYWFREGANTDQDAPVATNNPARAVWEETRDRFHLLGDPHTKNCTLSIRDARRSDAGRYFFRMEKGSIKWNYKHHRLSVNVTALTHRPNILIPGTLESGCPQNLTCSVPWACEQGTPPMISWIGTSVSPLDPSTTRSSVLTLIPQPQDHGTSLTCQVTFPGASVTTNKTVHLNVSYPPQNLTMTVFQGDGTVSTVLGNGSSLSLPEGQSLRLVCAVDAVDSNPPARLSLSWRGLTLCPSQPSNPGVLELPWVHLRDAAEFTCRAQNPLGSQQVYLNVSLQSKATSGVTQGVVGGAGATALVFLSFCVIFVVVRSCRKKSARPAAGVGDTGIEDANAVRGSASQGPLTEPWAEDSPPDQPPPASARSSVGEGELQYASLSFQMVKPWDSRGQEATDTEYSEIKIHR

Trypanosoma cruzi = assay: Trypanosoma cruzi phosphomannomutase and mannose-1-phosphate guanylyltransferase assay; assay type: functional; conditions: 10 µM
[5] = molecular target: T2, Arginase-2, mitochondrial (Homo sapiens) (UniProt P78540); assay: in vitro enzyme assay to detect the production of urea directly proportional to the activity of Arginase II; assay type: functional; conditions: 33.3 µM; further: in the data most compounds retested in dose-response had high values
T2 sequence (whole entry): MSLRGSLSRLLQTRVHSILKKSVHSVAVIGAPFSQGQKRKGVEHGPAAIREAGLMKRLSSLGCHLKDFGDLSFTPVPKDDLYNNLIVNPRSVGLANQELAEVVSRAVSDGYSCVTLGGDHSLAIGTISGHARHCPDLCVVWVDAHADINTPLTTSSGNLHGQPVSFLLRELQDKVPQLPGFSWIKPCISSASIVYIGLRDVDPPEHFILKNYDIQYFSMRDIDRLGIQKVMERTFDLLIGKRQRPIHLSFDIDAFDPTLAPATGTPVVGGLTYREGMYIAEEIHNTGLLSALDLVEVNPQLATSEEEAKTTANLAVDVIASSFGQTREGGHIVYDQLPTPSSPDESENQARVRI

[6] = molecular target: T3, Proteasome subunit beta (Trypanosoma cruzi) (UniProt O96673); assay: Trypanosoma cruzi proteasome chymotrypsin-like activity (TcProtChymo) assay.; further: in the data most compounds retested in dose-response had high values; assay type: functional; conditions: 9.37 µM
T3 sequence (whole entry): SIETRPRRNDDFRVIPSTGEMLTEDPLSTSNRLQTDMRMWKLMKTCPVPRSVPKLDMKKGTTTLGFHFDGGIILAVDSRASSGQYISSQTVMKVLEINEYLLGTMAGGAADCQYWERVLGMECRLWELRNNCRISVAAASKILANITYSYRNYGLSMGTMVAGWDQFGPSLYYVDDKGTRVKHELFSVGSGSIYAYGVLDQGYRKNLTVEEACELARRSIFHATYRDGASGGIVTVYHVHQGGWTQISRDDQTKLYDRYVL

Homo sapiens = species on record: Homo sapiens; assay: To identify inhibition of the IFN signalling (Jak-Stat) pathway via expression of an eGFP reporter gene under the control of an IFN-stimulated response element (ISRE) containing MxA promoter.; assay type: functional; conditions: 30 µM
[7] = molecular target: T4, Tyrosyl-tRNA synthetase, putative (Trypanosoma cruzi (strain CL Brener)) (UniProt Q4DSP6); assay: Trypanosoma cruzi tyrosyl tRNA synthetase (TcYRS) _High Tyrosine SOP; assay type: functional; conditions: 30 µM; further: in the data most compounds retested in dose-response had high values
T4 sequence (whole entry): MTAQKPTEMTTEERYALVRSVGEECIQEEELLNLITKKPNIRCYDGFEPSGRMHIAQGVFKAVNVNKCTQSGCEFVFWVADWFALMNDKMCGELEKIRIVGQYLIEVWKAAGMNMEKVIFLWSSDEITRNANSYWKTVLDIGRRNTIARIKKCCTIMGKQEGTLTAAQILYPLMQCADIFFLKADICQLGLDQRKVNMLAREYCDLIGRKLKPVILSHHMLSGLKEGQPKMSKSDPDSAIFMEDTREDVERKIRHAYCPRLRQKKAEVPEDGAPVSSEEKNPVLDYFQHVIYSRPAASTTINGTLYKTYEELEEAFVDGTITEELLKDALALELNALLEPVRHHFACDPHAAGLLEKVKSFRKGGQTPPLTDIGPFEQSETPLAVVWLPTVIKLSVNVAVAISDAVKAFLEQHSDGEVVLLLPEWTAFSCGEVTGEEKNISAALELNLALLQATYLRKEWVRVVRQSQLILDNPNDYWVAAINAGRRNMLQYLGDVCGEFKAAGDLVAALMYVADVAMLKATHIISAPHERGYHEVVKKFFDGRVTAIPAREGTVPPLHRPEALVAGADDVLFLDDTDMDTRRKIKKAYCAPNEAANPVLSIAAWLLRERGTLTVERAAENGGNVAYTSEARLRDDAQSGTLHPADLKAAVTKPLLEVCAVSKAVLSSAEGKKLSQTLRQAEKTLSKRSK

[8] = molecular target: T4, Tyrosyl-tRNA synthetase, putative (Trypanosoma cruzi (strain CL Brener)); assay: Trypanosoma cruzi tyrosyl tRNA synthetase (TcYRS) SOP; assay type: functional; conditions: 30 µM
[9] = molecular target: Chromo domain-containing protein 1 (Saccharomyces cerevisiae (strain ATCC 204508 / S288c) (Baker's yeast)) (UniProt P32657); assay: ScCHD-1 Enzyme Inhibition Assay; assay type: functional; conditions: 30 µM; further: in the data most compounds retested in dose-response had high values
Chain of Chromo domain-containing protein 1 (Saccharomyces cerevisiae (strain ATCC 204508 / S288c) (Baker's yeast)) (P32657 whole entry, the tested form may be a part): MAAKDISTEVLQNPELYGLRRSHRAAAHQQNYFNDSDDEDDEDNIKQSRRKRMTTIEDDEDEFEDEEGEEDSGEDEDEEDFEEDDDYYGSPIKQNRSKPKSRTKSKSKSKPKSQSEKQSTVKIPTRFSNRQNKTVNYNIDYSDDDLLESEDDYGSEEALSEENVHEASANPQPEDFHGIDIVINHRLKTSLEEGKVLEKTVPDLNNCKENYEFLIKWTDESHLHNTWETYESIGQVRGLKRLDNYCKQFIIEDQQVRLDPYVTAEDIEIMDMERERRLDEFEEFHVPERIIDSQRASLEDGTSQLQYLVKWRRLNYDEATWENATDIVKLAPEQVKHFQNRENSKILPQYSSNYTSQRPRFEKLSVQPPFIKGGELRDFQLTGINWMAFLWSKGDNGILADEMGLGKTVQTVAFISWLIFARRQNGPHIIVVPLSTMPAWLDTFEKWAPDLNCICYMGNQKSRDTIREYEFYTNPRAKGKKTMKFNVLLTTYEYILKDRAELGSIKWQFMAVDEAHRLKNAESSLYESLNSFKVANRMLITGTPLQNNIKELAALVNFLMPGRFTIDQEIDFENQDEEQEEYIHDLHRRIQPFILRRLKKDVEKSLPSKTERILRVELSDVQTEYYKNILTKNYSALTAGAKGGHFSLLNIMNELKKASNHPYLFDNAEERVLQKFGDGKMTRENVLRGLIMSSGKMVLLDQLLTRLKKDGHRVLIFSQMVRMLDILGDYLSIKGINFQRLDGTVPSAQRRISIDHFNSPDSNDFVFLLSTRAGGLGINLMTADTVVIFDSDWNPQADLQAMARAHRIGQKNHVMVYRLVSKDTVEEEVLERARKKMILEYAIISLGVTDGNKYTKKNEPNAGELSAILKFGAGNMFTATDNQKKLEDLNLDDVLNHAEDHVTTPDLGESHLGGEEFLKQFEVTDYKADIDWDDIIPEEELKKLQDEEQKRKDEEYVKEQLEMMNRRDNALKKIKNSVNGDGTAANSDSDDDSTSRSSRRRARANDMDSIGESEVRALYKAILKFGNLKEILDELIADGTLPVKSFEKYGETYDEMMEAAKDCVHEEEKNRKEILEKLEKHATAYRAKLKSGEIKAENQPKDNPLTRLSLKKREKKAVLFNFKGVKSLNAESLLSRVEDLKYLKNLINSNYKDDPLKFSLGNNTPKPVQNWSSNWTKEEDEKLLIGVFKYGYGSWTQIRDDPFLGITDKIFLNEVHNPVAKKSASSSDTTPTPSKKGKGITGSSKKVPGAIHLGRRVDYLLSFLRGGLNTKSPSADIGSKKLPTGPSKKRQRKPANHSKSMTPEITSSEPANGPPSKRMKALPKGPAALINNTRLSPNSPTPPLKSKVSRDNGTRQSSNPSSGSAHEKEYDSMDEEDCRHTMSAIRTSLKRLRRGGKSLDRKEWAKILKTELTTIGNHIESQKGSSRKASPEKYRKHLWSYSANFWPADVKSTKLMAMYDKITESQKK

Structure (SMILES)	Percent Effect [1] [%]	Percent Effect [2] [%]	Percent Effect [3] [%]	Percent Effect [4] [%]	Percent Effect (Trypanosoma cruzi) [%]	Percent Effect [5] [%]	Percent Effect [6] [%]	Percent Effect (Homo sapiens) [%]	Percent Effect [7] [%]	Percent Effect [8] [%]	Percent Effect [9] [%]
Cc1ccc(CNC(c2ccccc2)c2nccn2C)cc1C (stereo not drawn)	-0.655	18.9	-5.59	9.13	2.32	-0.554	8.08	30.7	10.9	25.6	-5.06
CCC(O)CN1CCN(C(=O)c2cccn2Cc2cccs2)CC1 (stereo not drawn)	-3.15	5.06	1.52	11.3	-2.17	0.38	-3.03	5.7	4.43	11.4	-5.26
CC(=O)N1CCN(C(=O)NCc2csc(Br)c2)CC1	-7.09	2.7	4.94	5.56	0.0929	-0.554	-3.77	6.02	7.92	1.22	-0.334
COCC1CN(Cc2ccc(C)o2)Cc2ncn(CC3CC3)c21 (stereo not drawn)	0.368	5.2	-2.46	5.95	6.79	-6.9	3.99	-10.6	1.07	1.24	-7.38
CCc1csc(C2CCCN(C(=O)c3ccc(OC)nn3)C2)n1 (stereo not drawn)	-6.61	7.79	-35.3	12.8	0.187	-0.356	4.73	14.5	7.77	14.6	-7.71
C[C@@H]1CN(C(=O)NC2CC2)C[C@]12CCN(c1ccsc1)C2=O	-4.11	5.33	8.07	0.822	-4.13	2.1	2.56	8.5	4.25	11.5	-3.74
NC(=O)CCN1CCC(C(=O)c2cc(F)ccc2F)CC1	-1.09	7.89	-2.87	-1.51	3.21	-5.92	0.671	-0.792	3.19	2.6	-16
Cc1cc(-c2cnc(N3CCCC(C)C3)nc2-c2cccnc2C)on1 (stereo not drawn)	-7.33	1.35	6.26	-5.16	-5.93	-5.34	8.74	59.4	-8.6	-3.9	-22.2
